# High-throughput results (PubChem)
# Sampled rows, rich in hits. Any-hit rate of the full collection: about 21%.
# Pf growth 48h = Primary qHTS for delayed death inhibitors of the malarial parasite plastid, 48 hour incubation | Potency, µM (titrated, usually from 28.7 µM), hits mostly inhibitors | 5.9% of 310,000 active | P. falciparum luciferase growth in erythrocytes, 48 h | AID 504832, 2011
#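 Growth was read as firefly luciferase luminescence after a 48 h, 37 C, 5% CO2 exposure of compounds to reporter-bearing P. falciparum cultures (0.1% parasitemia, 2% hematocrit final) in Albumax-supplemented RPMI 1640.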
# HCMV antiviral = qHTS Assay for inhibitors of the human cytomegalovirus (HCMV); activity change, negative = inhibition, % at 57.5 µM; HFF cells, HCMV-luciferase reporter, 72 h; stronger effect = lower value; AID 1259415, 2018; 4.5% of 410,000 active; in the data active = activity change below about -60%; inconclusive = no clear call, values can overlap the other calls; inactive = above about -39%
#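 Human foreskin fibroblasts infected with luciferase-reporter HCMV at MOI 1 PFU/cell, compounds at two doses. Luciferase measured 72 h post infection; normalized to buffer-only basal and Salinomycin (10uM) controls.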
# Shiga toxin inh = A qHTS for Small Molecule Inhibitors of Shiga Toxin. Vero cells, Shiga toxin protein synthesis inhibition reporter. inhibition, % at 38.7 µM. 9.2% of 290,000 active; in the data active = inhibition mostly above about 28%, no sharp cut-off; inactive = mostly below about 43%
# HCV inhibitor = qHTS Assay for Inhibitors of Hepatitis C Virus (HCV); Huh7.5.1 HCVcc-Cre infection, luciferase reporter, 44 h; Potency, µM (top dose mostly 41.8 µM), usual class: inhibitors; 3.4% of 340,000 active
#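 Cells (1,000/well) were plated 4 h before compound, then infected with HCVcc-Cre virus (~0.5 moi). After 44 h further culture, infection was read as luciferase luminescence following a 15 min substrate incubation at room temperature.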
# CHX counter = Cycloheximide Counterscreen for Small Molecule Inhibitors of Shiga Toxin; cell reporter, cycloheximide protein synthesis inhibition counterscreen; 12% of 300,000 active; max response, %; in the data active = max response mostly above about 13%, no sharp cut-off; inactive = mostly below about 14%; note: read at 38.3 µM for the half of the compounds with a filed dose
# Pf growth 96h = Primary qHTS for delayed death inhibitors of the malarial parasite plastid, 96 hour incubation. Potency, µM (doses to about 28.7 µM), most hits filed as inhibitors. P. falciparum luciferase reporter growth, 96 h. 6.9% of 320,000 active
#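 Compounds incubated with erythrocytes infected by luciferase-expressing P. falciparum (2% hematocrit, 0.05% parasitemia final) for 96 hours, 37 C in 5% CO2. Growth inhibition scored as decreased luciferase luminescence.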
# Numbers stand for hits; 0 = inactive; ? = inconclusive; - = not tested or not shown; ! = not confirmed by another sample; [ ] = another dose, or the depositor's remark. Unless noted, calls come from the whole dose curve; as a rule, active = well fitted inhibition curve with a large enough effect; inconclusive = small, poorly fitted or top-dose-only effect, or another doubt; inactive = no such curve, though single readings can be large or run the other way.
SMILES,Pf growth 48h,HCMV antiviral,Shiga toxin inh,HCV inhibitor,CHX counter,Pf growth 96h
COc1ccccc1-c1sc2cc3c(cc2c1C#Cc1cncn1C)OCO3,-,0,-,0.891µM,-,-
CNC(=O)c1cc(C(=O)c2ccccc2C(F)(F)F)c[nH]1,0,0,0,0,0,0
O=C(c1ccc2c(c1)OCCO2)N1CCN(c2ncc(C(F)(F)F)cc2Cl)CC1,0,0,-,?,-,0
COc1cccc(NC(=O)CN2C(=O)COc3ccc(S(=O)(=O)N4CCCCCC4)cc32)c1,?,?,0,0,0,?
CCc1noc(C)c1C(=O)Nc1nc(-c2ccc(NC(C)=O)cc2)cs1,?,0,-,10µM,-,?
COC(=O)c1ccc2c(c1)c(-c1ccccc1)c(-c1ccccc1)n2C,-,0,-,7.08µM,-,-
COc1cccc(C(=O)Nc2ccc(NC(=O)c3ccco3)nc2)c1,0,0,194,0,63,-
COc1ccc(S(=O)(=O)n2nc(-c3ccco3)nc2NCc2ccc(C(C)C)cc2)cc1,-,0,-,-,-,-
O=C(O)c1ccc(NCc2cccnc2)c([N+](=O)[O-])c1,0,0,0,0,0,0
COc1cccc(C(CNC(=O)C2CCN(C(=O)Nc3ccccc3)CC2)N(C)C)c1 (stereo unspecified),?,0,-,0,-,0
Cc1sc2nc(CSc3ccc([N+](=O)[O-])cc3)[nH]c(=O)c2c1C,0,-,0,-,0,0
CCOC(=O)C(CC)(CC)C(=O)/C=C/c1ccc(Br)cc1,15µM,-106,0,?,0,?
CCCCNc1nc(Cl)nc(Nc2ccc(C)cc2)n1,-,0,-,0,-,-
COC(=O)C1(CC2CC(c3cccc(Br)c3)=NO2)CCN(C(=O)OC(C)(C)C)CC1 (stereo unspecified),?,0,0,0,0,0
CCCCOc1ccc(/C=C/C(=O)NCCc2nc3ccccc3[nH]2)cc1,?,0,0,-,0,12µM
CCc1cc(C(=O)N2CCCC(C(=O)c3cccc(OC(C)C)c3)C2)n(C)n1 (stereo unspecified),0,0,0,0,0,?
CCCCOc1ccc(N(CC(=O)NCc2ccccc2)C(=O)c2csnn2)cc1,0,0,30,?,0,0
O=C(COc1cccc2cccnc12)N/N=C/c1ccccc1O,?,?,0,?,0,?
Cc1ccccc1C(=O)N1CCC(C(=O)Nc2ccc3c(c2)OCCO3)CC1,-,0,0,0,0,?
Cc1ccccc1CSc1nc2cc(C(=O)NC3CCCC3)ccc2c(=O)n1Cc1ccccc1,-,0,-,-,-,-
COc1ccc(C(CNC(=O)Cc2cc(OC)c(OC)c(OC)c2)N2CCCC2)cc1 (stereo unspecified),?,0,0,0,0,?
Cc1cc(C)c2nc(N3CCC(C(=O)NCc4cccnc4)CC3)sc2c1,0,0,86,0,21,0
COc1ccc2c(c1OC)C(=O)OC2N1C(=O)CC[C@H]1C(=O)Nc1ccc(F)cc1F (stereo partly specified),0,0,0,0.56µM,0,0
O=C(CCC(=O)N/N=C/c1cc(Cl)cc(Cl)c1O)NCc1ccccc1,0,0,0,?,0,0
COc1cc([C@@H]2c3cc4c(cc3[C@@H](O[C@@H]3O[C@@H]5CO[C@@H](C)O[C@H]5[C@H](O)[C@H]3O)[C@H]3COC(=O)[C@H]23)OCO4)cc(OC)c1O,-,-99,-,?,-,-
SMILES,Pf growth 48h,HCMV antiviral,Shiga toxin inh,HCV inhibitor,CHX counter,Pf growth 96h
C(=N\NCc1ccccc1)/c1ccc2ncccc2c1,0,0,79,0,38,0
NC(=O)NC(Cc1ccccc1)C(=O)NCCCSc1ccccc1 (stereo unspecified),0,0,0,0,0,0
CCC(=O)NCc1nc2ccccc2n1Cc1ccccc1F,0,-99,0,0,0,0
CCOC(=O)N1CCC(NCCNC(=O)c2ccccc2)CC1,0,-70.0!,0,0,0,0
Nc1ncc(C(=O)O)c(-c2ccccc2)n1,-,0,-,0,-,-
C=CCN(C(=O)CCc1ccccc1OC)c1nc(-c2ccc(S(C)(=O)=O)cc2)cs1,?,0,63,?,39,0
COc1ccc(CN2C(=O)CS/C2=N/N=C/c2ccccc2)cc1,0,0,0,13µM,0,0
